{
  "source": "paper PMC4336329",
  "about": "(PLoS ONE, 2015)",
  "note": "Out of some 310,000 compounds screened, about 14,000 (4.5%) showed an effect of 50% or more. The effect is printed as a negative number. The list comes from a sample in which strong results are over-represented; it also holds similar structures and randomly drawn compounds.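 Also: peak tail current of the secondary pulse compared with the same well before compound.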",
  "data": [
    {"target": "human ether-à-go-go-related gene (hERG) potassium channel (human, UniProt Q12809)", "sequence (Q12809 whole entry, looked up)": "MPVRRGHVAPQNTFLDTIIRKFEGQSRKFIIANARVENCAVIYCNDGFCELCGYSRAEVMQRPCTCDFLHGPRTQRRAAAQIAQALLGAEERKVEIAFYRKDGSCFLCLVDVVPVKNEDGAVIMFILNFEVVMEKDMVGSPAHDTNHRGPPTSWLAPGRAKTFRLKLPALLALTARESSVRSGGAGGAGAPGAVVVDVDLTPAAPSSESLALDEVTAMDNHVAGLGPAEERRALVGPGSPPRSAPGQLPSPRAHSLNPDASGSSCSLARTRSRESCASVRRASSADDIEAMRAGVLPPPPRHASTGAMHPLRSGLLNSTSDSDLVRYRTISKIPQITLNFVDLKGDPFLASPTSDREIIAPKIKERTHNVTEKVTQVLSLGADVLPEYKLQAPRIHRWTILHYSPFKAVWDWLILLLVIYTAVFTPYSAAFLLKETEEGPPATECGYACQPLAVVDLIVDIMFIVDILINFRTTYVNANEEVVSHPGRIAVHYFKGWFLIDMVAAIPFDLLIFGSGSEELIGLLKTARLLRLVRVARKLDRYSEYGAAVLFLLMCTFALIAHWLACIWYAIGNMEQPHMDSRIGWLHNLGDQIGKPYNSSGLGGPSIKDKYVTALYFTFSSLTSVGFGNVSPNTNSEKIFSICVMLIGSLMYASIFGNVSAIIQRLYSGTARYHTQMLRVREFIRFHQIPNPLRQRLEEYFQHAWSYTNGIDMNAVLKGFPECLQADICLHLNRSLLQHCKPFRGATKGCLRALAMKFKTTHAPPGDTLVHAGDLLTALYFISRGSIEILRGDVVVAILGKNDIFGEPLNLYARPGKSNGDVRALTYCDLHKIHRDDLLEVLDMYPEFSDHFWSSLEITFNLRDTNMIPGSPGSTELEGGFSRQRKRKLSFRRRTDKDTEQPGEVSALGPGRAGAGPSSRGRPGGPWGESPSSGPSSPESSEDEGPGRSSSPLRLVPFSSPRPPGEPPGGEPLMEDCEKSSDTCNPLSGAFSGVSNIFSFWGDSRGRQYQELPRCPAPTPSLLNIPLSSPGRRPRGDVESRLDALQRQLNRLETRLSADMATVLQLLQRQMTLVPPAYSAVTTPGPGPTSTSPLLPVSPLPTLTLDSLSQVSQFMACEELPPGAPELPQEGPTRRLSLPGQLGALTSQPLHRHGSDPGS", "experiment": "primary screen, population patch clamp on CHO cells stably expressing hERG; higher = less effect of the substance", "units": {"hERG current change (%, negative = inhibition) at 10uM": "%"}, "values": [
      {"smiles": "COc1cccc(CNC(=O)CCC(=O)n2ncc3cc(C)ccc32)c1OC", "hERG current change (%, negative = inhibition) at 10uM": 3.67},
      {"smiles": "COc1ccc(S(=O)(=O)NCC2CCCO2)cc1NC(=O)c1ccccc1F", "note": "(stereo not drawn)", "hERG current change (%, negative = inhibition) at 10uM": 19.1},
      {"smiles": "CCOC(=O)c1ccc(NC(=O)CN2C(=O)NC3(CCCCCCC3)C2=O)cc1", "hERG current change (%, negative = inhibition) at 10uM": -7.35},
      {"smiles": "CSc1nnc2c3ccccc3n(Cc3ccccc3)c2n1", "hERG current change (%, negative = inhibition) at 10uM": 25.8},
      {"smiles": "Cc1nc2sc(C(c3ccc(Cl)cc3)N3CCN(C(=O)c4ccco4)CC3)c(O)n2n1", "note": "(stereo not drawn)", "hERG current change (%, negative = inhibition) at 10uM": -60.1},
      {"smiles": "O=C(Nc1c2c(nn1-c1cccc(Cl)c1)CS(=O)(=O)C2)c1ccco1", "hERG current change (%, negative = inhibition) at 10uM": -37.9},
      {"smiles": "Cc1ccc(S(=O)(=O)N2CCN(c3ccnc4cc(Cl)ccc34)CC2)cc1C", "hERG current change (%, negative = inhibition) at 10uM": 30.7},
      {"smiles": "O=C(OCC(=O)N1CCN(c2ccccc2)CC1)c1cc(Cl)ccc1[N+](=O)[O-]", "hERG current change (%, negative = inhibition) at 10uM": -37},
      {"smiles": "COc1cc(CCC(=O)Nc2cc(Cl)ccc2N2CCN(C)CC2)cc(OC)c1OC", "hERG current change (%, negative = inhibition) at 10uM": -10.2},
      {"smiles": "CN=CC1=C(O)c2ccccc2C1=O", "hERG current change (%, negative = inhibition) at 10uM": 14.7},
      {"smiles": "O=C(NCc1ccc(F)cc1Cl)C1CCN(S(=O)(=O)N2CCC3(CC2)OCCO3)CC1", "hERG current change (%, negative = inhibition) at 10uM": -13.9},
      {"smiles": "Cc1nc(N(C)Cc2ccccc2)c2c(C)c(C)sc2n1", "hERG current change (%, negative = inhibition) at 10uM": -14.8},
      {"smiles": "Cc1ccc(CSCc2ccc(C(=O)NCCCN3CCOCC3)o2)cc1", "hERG current change (%, negative = inhibition) at 10uM": -51.8},
      {"smiles": "O=S(=O)(c1ccc(N2CCCCCC2)nc1)N1CCCC1", "hERG current change (%, negative = inhibition) at 10uM": 17.2},
      {"smiles": "Cc1cc(N2CCN(C)CC2)nc2ccc(NC(=S)N3CCOCC3)cc12", "hERG current change (%, negative = inhibition) at 10uM": -15.4},
      {"smiles": "NC(N)=NS(=O)(=O)c1ccc(N/C=C/C(=O)c2ccc(Cl)c(Cl)c2)cc1", "hERG current change (%, negative = inhibition) at 10uM": 17.3},
      {"smiles": "O=S1(=O)CCN(OCc2ccc(F)cc2Cl)CC1", "hERG current change (%, negative = inhibition) at 10uM": 34.4},
      {"smiles": "COC(=O)c1ccccc1NC(=O)c1ccccc1OC", "hERG current change (%, negative = inhibition) at 10uM": -23.1},
      {"smiles": "CC(C)N1C(=S)SC2CS(=O)(=O)C=C21", "note": "(stereo not drawn)", "hERG current change (%, negative = inhibition) at 10uM": -5.07},
      {"smiles": "OC(C#CCN1CCCC1)c1ccccc1", "note": "(stereo not drawn)", "hERG current change (%, negative = inhibition) at 10uM": -2.28},
      {"smiles": "CCOc1ccc(C(=O)OCC(=O)NCCNC(=O)COC(=O)c2ccc(OCC)cc2)cc1", "hERG current change (%, negative = inhibition) at 10uM": 13.8},
      {"smiles": "O=C(COC(=O)/C=C/c1ccc(Cl)cc1Cl)Nc1ccc2c(c1)OCCO2", "hERG current change (%, negative = inhibition) at 10uM": 18.5},
      {"smiles": "COc1ccc2c(c1)c(=O)cc(-c1ccccc1)n2C", "hERG current change (%, negative = inhibition) at 10uM": 0.0751},
      {"smiles": "CCCn1c2ccccc2c2nnc(SCCN3CCOCC3)nc21", "hERG current change (%, negative = inhibition) at 10uM": -9.15},
      {"smiles": "O=C(COc1ccc(Br)cc1Cl)NC1CCN(Cc2ccccc2)CC1", "hERG current change (%, negative = inhibition) at 10uM": -67.3},
      {"smiles": "Cc1cc(C)c2c(CN3CCN(C/C=C/c4ccccc4)CC3)cc(=O)oc2c1", "hERG current change (%, negative = inhibition) at 10uM": -76.9},
      {"smiles": "NS(=O)(=O)c1ccc(N/N=C/c2ccc[nH]2)c([N+](=O)[O-])c1", "hERG current change (%, negative = inhibition) at 10uM": 0.228},
      {"smiles": "CCc1c(C)sc(NC(=O)c2cc(-c3cc(OC)ccc3OC)on2)c1C#N", "hERG current change (%, negative = inhibition) at 10uM": 3.3},
      {"smiles": "O=C(NCc1cccc(Br)c1)c1cc(-c2ccccc2)nn1CC1CC(c2cccc([N+](=O)[O-])c2)=NO1", "note": "(stereo not drawn)", "hERG current change (%, negative = inhibition) at 10uM": -0.929},
      {"smiles": "COc1ccc(NC(=O)N2CCN(c3ccc([N+](=O)[O-])cc3)CC2)cc1OC", "hERG current change (%, negative = inhibition) at 10uM": -73.2},
      {"smiles": "COc1ccc(/C(O)=C2/C(=O)C(=O)N(CCN(C)C)C2c2cccnc2)cc1C", "note": "(stereo not drawn)", "hERG current change (%, negative = inhibition) at 10uM": 1.58},
      {"smiles": "O=C(O)Cn1nnc(-c2ccc(OCc3ccccc3)cc2)n1", "hERG current change (%, negative = inhibition) at 10uM": 23.9},
      {"smiles": "O=c1c(Cc2ccc(Cl)cc2)c(O)ccn1Cc1cccs1", "hERG current change (%, negative = inhibition) at 10uM": 4.04},
      {"smiles": "COc1ccc2[nH]c3c(c2c1)CCN1C(=O)N([C@@H](C)C(=O)NCc2ccccc2)C(=O)[C@]31C", "hERG current change (%, negative = inhibition) at 10uM": 2.42},
      {"smiles": "CCc1ccc(-c2nc(CN3CCC(C(=O)NCCN(CC)c4ccccc4)CC3)c(C)o2)cc1", "hERG current change (%, negative = inhibition) at 10uM": -69.5},
      {"smiles": "Cc1ccc(NC2=NCC(=O)N2C2CCCC2)cc1.Cl", "hERG current change (%, negative = inhibition) at 10uM": 14.7},
      {"smiles": "Cc1nnc(SCC(=O)N/N=C/c2ccc(-c3ccc(C)c(Cl)c3)o2)s1", "hERG current change (%, negative = inhibition) at 10uM": -1.51},
      {"smiles": "C/C(=N/NC(=O)CSc1ccccn1)c1ccc([N+](=O)[O-])cc1", "hERG current change (%, negative = inhibition) at 10uM": -64.2},
      {"smiles": "COc1ccc(-c2csc(N(CCCN(C)C)C(=O)c3cccs3)n2)cc1.Cl", "hERG current change (%, negative = inhibition) at 10uM": -73.9},
      {"smiles": "O=C(N/N=C1\\CCS(=O)(=O)c2ccc(F)cc21)c1ccc([N+](=O)[O-])cc1", "hERG current change (%, negative = inhibition) at 10uM": -19.6},
      {"smiles": "O=C(Cc1cccs1)N/N=C/C=C\\c1ccccc1[N+](=O)[O-]", "hERG current change (%, negative = inhibition) at 10uM": 13.3},
      {"smiles": "COc1ccc(Br)cc1S(=O)(=O)N(CC(=O)N1CCN(C)CC1)c1ccccc1", "hERG current change (%, negative = inhibition) at 10uM": -22.6},
      {"smiles": "CCn1cc(C(=O)NCCCN2CCC(C)CC2)c(=O)c2cc(S(=O)(=O)N3CCOCC3)ccc21", "hERG current change (%, negative = inhibition) at 10uM": -17.1},
      {"smiles": "COc1ccc(CNCC(O)(c2ccccc2)c2ccccc2)cc1OC", "hERG current change (%, negative = inhibition) at 10uM": -60},
      {"smiles": "Cn1c(=O)c2c(nc(CN3CCN(c4cccc(Cl)c4)CC3)n2CCc2ccccc2)n(C)c1=O", "hERG current change (%, negative = inhibition) at 10uM": -20.1},
      {"smiles": "Cc1ccc(-n2nc3c(=O)n(CCCC(=O)NCc4cccc(F)c4)nc(C)c3c2C)cc1", "hERG current change (%, negative = inhibition) at 10uM": -21.7},
      {"smiles": "COc1ccc(-c2cc(C(=O)N3CCN(c4cccc(C)c4C)CC3)c3ccccc3n2)cc1OC", "hERG current change (%, negative = inhibition) at 10uM": 22.9},
      {"smiles": "COc1ccc(/C=N/NC(=O)c2ccn[nH]2)cc1CN1CCOCC1", "hERG current change (%, negative = inhibition) at 10uM": -14.8},
      {"smiles": "CCOC(=O)CSc1nc2c(sc3ccccc32)c(=O)n1CCCN1CCOCC1", "hERG current change (%, negative = inhibition) at 10uM": -65.9},
      {"smiles": "CC(=O)Nc1ccc2nc(NC(=O)c3ccc([N+](=O)[O-])s3)sc2c1", "hERG current change (%, negative = inhibition) at 10uM": 8.75},
      {"smiles": "Cc1ccc(Cl)cc1NC(=O)COC(=O)C1CCCC1", "hERG current change (%, negative = inhibition) at 10uM": -75.8},
      {"smiles": "O=C(CN1CCCCCC1)Nc1ccc(Br)cn1", "hERG current change (%, negative = inhibition) at 10uM": -20.7},
      {"smiles": "c1ccc(Nc2ncnc3sc4c(c23)CCC4)cc1", "hERG current change (%, negative = inhibition) at 10uM": 0.132},
      {"smiles": "CN(CC(=O)Nc1ccccc1Cl)C(=O)COC(=O)C1=COCCO1", "hERG current change (%, negative = inhibition) at 10uM": 5.89},
      {"smiles": "O=C(N/N=C/C(Br)=C/c1ccccc1)c1ccncc1", "hERG current change (%, negative = inhibition) at 10uM": 0.715},
      {"smiles": "O=C(NCCCN1CCCC1)c1cc(Sc2ccc(F)cc2)nc2ccccc12", "hERG current change (%, negative = inhibition) at 10uM": -74.1},
      {"smiles": "Cc1cc(NC(=S)N(CCCN2CCN(C)CC2)Cc2ccco2)ccc1Cl", "hERG current change (%, negative = inhibition) at 10uM": -68.2},
      {"smiles": "COC(=O)CSc1nnc(-c2ccco2)n1Cc1ccco1", "hERG current change (%, negative = inhibition) at 10uM": -26.8},
      {"smiles": "Cc1cccc(NC(=O)c2nc[nH]c2C(=O)N2CCC(C)CC2)c1", "hERG current change (%, negative = inhibition) at 10uM": 1.29},
      {"smiles": "Cc1ccc(C)c(NC(=O)C2CCCN2C(=O)OC(C)(C)C)c1", "note": "(stereo not drawn)", "hERG current change (%, negative = inhibition) at 10uM": 1.04},
      {"smiles": "O=C(Nc1cccc(Cl)c1N1CCOCC1)c1cc([N+](=O)[O-])ccc1N1CCOCC1", "hERG current change (%, negative = inhibition) at 10uM": -21.1},
      {"smiles": "CC1CCN(C(=O)N2c3ccccc3Sc3ccccc32)CC1", "hERG current change (%, negative = inhibition) at 10uM": -5.69},
      {"smiles": "COc1ccc(C(=O)COC(=O)/C=C/c2ccccc2)cc1", "hERG current change (%, negative = inhibition) at 10uM": 6.99}
    ]}
  ]
}
